# Results: ChEMBL document CHEMBL3988442, “University of Dundee, Small-Polar-MMV Screening Library” (2021)
# The campaign covered roughly 48,000 compounds. About 13,000 (27%) showed an effect of 50% or more. This is one part of the list.
# System: Wolbachia pipientis
# Assay: Anti-Wolbachia Cell-Based Screen
# Format: functional
# Design: scale not given: in the data most compounds retested in dose-response had high values
# Settings: 5 µM
row,Compound,Percent Effect
1,Cc1cc(C)c(C(=O)N2CCc3c(ncn3CCc3ccccc3)C2)[nH]1,-5.733%
2,CC(=O)N1CCN(Cc2nccs2)CC2(CC(=O)N(C)C2)C1.O=C(O)C(F)(F)F (stereo unspecified),92.61%
3,Cc1cc(C)c(CNC(=O)NCC(c2ccccc2)N(C)C)c(=O)[nH]1 (stereo unspecified),1.646%
4,CCOC(=O)C1CN(S(=O)(=O)C2CC2)Cc2ncn(CC)c21 (stereo unspecified),-2.058%
5,COc1ncccc1NC(=O)N1CCC(CNC(C)=O)CC1,2.478%
6,Cn1ccc(C(=O)N2CCCC(n3cncn3)C2)cc1=O (stereo unspecified),3.949%
7,CCn1cc(NC(=O)NCC(O)c2ccccc2)cn1 (stereo unspecified),-11.2%
8,COc1cc2c(cc1-c1nc3c(cnn3C)[nH]1)OCO2,9.432%
9,Cc1cc(CN2CCN(CCOc3cccc(C#N)c3)CC2)no1,-1.661%
10,CC1CCN(c2nccn3c(=O)[nH]nc23)CC1,109.7%
11,Cc1cccc(OC2CCN(C(=O)NCc3cc[nH]n3)CC2)c1C,-1.831%
12,O=C1CC2(CCN(c3nncs3)C2)CN1c1cncnc1 (stereo unspecified),102.2%
13,Cc1ccc(=O)n(Cc2nc(C(C)OCC(C)C)no2)n1 (stereo unspecified),-10.1%
14,Cc1nc(CCN)cc(N2CCOc3ccc(Cl)cc3C2)n1,10.69%
15,CC(Cn1cncn1)NC1CCN(Cc2cccc(O)c2)CC1 (stereo unspecified),-16.09%
16,N#Cc1cccc(OCCN2CCC(C(=O)N3CCOCC3)CC2)c1,-12.33%
17,Cc1cnn(C2CN(Cc3ccc4c(c3)OCCO4)C2)c1,4.221%
18,O=C(c1cnns1)N1CCN(Cc2ccc(F)cc2Cl)CC1,11.32%
19,O=C(NC[C@H]1OC[C@@H]2CCN(C3CCOCC3)C[C@@H]21)c1ccncc1.O=C(O)C(F)(F)F.O=C(O)C(F)(F)F,-8.097%
20,CC(CCN1CCOCC1)NC(=O)c1cccc(C(F)(F)F)c1F (stereo unspecified),-6.149%
21,Cc1cc(CN2CCC(CNC(=O)c3nccc4ccccc34)C2)[nH]n1 (stereo unspecified),5.129%
22,N#Cc1ccc(SCCC(=O)Nc2ccc(CC(N)=O)cc2)cc1,-23.76%
23,Cn1cc(C2CCCN2C(=O)c2ccc(OCC3CC3)nc2)cn1 (stereo unspecified),114.7%
24,COCCN1C(=O)[C@]2(CC[C@@H]3CN(C(=O)NC4CCCC4)C[C@@H]32)N=C1C,-7.65%

row,Compound,Percent Effect
1,CC(C)(C)c1cc(=O)[nH]c(-c2ccccc2CN2CCCCCC2)n1,107.3%
2,Cc1nc(CN2CCc3nc(NC(C)C)nc(C)c3C2)cs1,12.48%
3,O=C(O)C(F)(F)F.O=C(O)C(F)(F)F.O=C(c1c[nH]cn1)N1CCCn2c(CN3CCCCC3)nnc2C1,0.5876%
4,CC(C)NC(=O)CN(C)C(=O)c1c(Cl)c2ccccc2n1C,7.479%
5,O=C1NCCN1C1CCN(Cc2ccccn2)CC1,-4.193%
6,CS(=O)(=O)c1cccc(C(=O)NCc2nc3cc(F)ccc3[nH]2)c1,93.8%
7,CC1COCCN1Cc1noc(C(C)(C)C)n1 (stereo unspecified),91.93%
8,Cc1cccc(C)c1CCNC(=O)N1CCCC2(C1)OCCO2,-0.05309%
9,c1ccc2c(c1)CC(N1CCCN(Cc3cccc4nonc34)CC1)C2,-60.59%
10,Cc1nc(CNC2CCN(Cc3ccccc3)C2)sc1C (stereo unspecified),-5.508%
11,CO[C@H]1C[C@@H](O)C12CCN(C(=O)CCCOc1ccccc1)CC2,97.53%
12,Cc1noc(-c2cccnc2N(C)Cc2cscn2)n1,-2.045%
13,COCc1nc(N(C)C)ncc1C(=O)NC(C)C,11.32%
14,COCCN1CCOCC12CCN(c1nccs1)CC2.O=C(O)C(F)(F)F,44.08%
15,CC(=O)NC1(C(=O)N(C)Cc2c(C)noc2C)CCCCC1,-7.535%
16,Cn1cc(CCNC(=O)CCc2ccc3c(c2)OCO3)cn1,-1.168%
17,OCc1cn(CC2CCN(C3CCSC3)CC2)nn1 (stereo unspecified),-25.36%
18,CC1CCCCN1C1CN(c2ccnc(C(=O)NCc3ccco3)c2)C1 (stereo unspecified),0.5235%
19,O=C(c1cccs1)N1CC[C@H]2C[C@@H](c3nnc(C4CC4)o3)O[C@@H]2C1,88.85%
20,CSCC(=O)N1CCCN(c2ccccc2C)CC1,124.1%
21,CCS(=O)(=O)N1CCCC2(CCCN2C(=O)c2cscn2)C1 (stereo unspecified),-8.968%
22,COc1c(Br)cccc1CCNC(=O)c1ccon1,-9.617%
23,O=C1CCC2(CCCN(C(=O)c3cccnc3)CC2)N1 (stereo unspecified),-2.669%
24,COc1ccccc1-n1cc(CN2CCN(C)[C@@H]3CS(=O)(=O)C[C@@H]32)cn1,-2.085%

row,Compound,Percent Effect
1,CN(C)S(=O)(=O)Nc1ccc(-n2nccc2C(F)(F)F)cc1,-20.66%
2,O=C(O)C(F)(F)F.O=C(O)C(F)(F)F.c1cnc(N2CCOC3(CCCN(c4cnccn4)C3)C2)nc1 (stereo unspecified),-4.65%
3,Cc1ccc(CNC(=O)c2nc3c(o2)CN(C(=O)c2cccnc2)C3)o1.O=C(O)C(F)(F)F,-4.272%
4,CCN(CCSc1ccccc1)C(=O)c1cn([C@H]2CC[C@@H](N)CC2)nn1,-3.362%
5,CC(C)N(C)Cc1nnc2n1CCCN(C(=O)C1CCCO1)C2 (stereo unspecified),-11.05%
6,CC(C)[C@]1(O)CN(C(=O)C2(Cn3cccn3)CC2)C[C@H]1C,94.9%
7,Cc1cc(CNC(=O)CCc2c(C)nc3cc(O)nn3c2C)no1,92.65%
8,CN(C)c1nccc(NC(=O)c2ccncc2)n1,2.726%
9,O=C(O)C(F)(F)F.c1cc(CN2Cc3nnn(CC4CC4)c3C(COCC3CC3)C2)co1 (stereo unspecified),1.787%
10,CN1CCN2CCN(C(=O)c3cc4ncc(CCO)cn4n3)CC2C1 (stereo unspecified),-4.032%
11,Cc1cccc(N(CCC(N)=O)CC(=O)Nc2ccccc2)c1,2.508%
12,Oc1nc(C2CC2)nc2c1nnn2C1CCN(Cc2ccoc2)CC1,197.8%
13,Cl.N#Cc1ccc(NC(=O)C2CSCN2)cc1 (stereo unspecified),137.5%
14,Cn1c(=O)n(C)c2nc(Cl)c(CC(=O)c3ccc(F)cc3)n2c1=O,131.2%
15,COCCN1C(=O)[C@H]2CC[C@@H]1CN(Cc1nnc(C3CC3)o1)C2,101%
16,c1ccc(C(CC2CN(Cc3ncc[nH]3)CCO2)c2ccccc2)cc1 (stereo unspecified),116.4%
17,Cn1cc(C(=O)CC2CCCN2C(=O)c2ccn3ccnc3c2)cn1 (stereo unspecified),8.483%
18,CCN(CC(=O)Nc1c(C)nn(C)c1C)CC(O)c1ccc(C)cc1 (stereo unspecified),2.184%
19,CCNc1ncc(C(=O)N2CCc3c(nc(C)nc3N(C)C)C2)cn1,95.13%
20,CN(Cc1ccon1)C(=O)CN1C(=O)OC(C)(C)C1=O,-6.77%
21,Cc1ccc2c(c1)CCC21CCN(C(=O)CN(C)C)CC1.O=C(O)C(F)(F)F,-5.589%
22,CCSCc1ccnc(NC(=O)C2CCCO2)c1 (stereo unspecified),2.987%
23,CNc1cccc(C2CN(C(=O)CNS(C)(=O)=O)CCO2)n1 (stereo unspecified),125.9%
24,O=C1c2cccnc2OC(CN2CCOCC2)CN1Cc1cccs1 (stereo unspecified),106%

row,Compound,Percent Effect
1,Cc1nc(CC(=O)N2CCCN(c3ccc(F)cc3)CC2)cs1,6.987%
2,CC(=O)c1ccc(N2CCN(C(=O)c3cc(C(C)C)nn3C)CC2)cc1,-2.718%
3,Cc1cc(C2CCCN2CCCc2nc3ccccc3o2)on1 (stereo unspecified),8.097%
4,Cn1cc(CNc2cnn(CCO)c2)c(-c2ccncc2)n1,-19.35%
5,O=C(CN1CCCC1CCCO)NCc1ccccn1 (stereo unspecified),111.1%
6,Cc1nnnn1CCC(=O)N1CCC2(CCC(=O)N(CC3CC3)C2)CC1,115.6%
7,O=C(NC[C@H]1OC[C@@H](NCc2ccc(F)cc2)[C@@H]1O)N1CCOCC1,-11.78%
8,COc1ccc(-c2cccc(-c3ccn(CCN(C)C)n3)c2)nn1,-17.53%
9,CCN1CCN(c2ncc(-c3cc(C)no3)c(-c3ccoc3C)n2)CC1,-0.7712%
10,CCCS(=O)(=O)NC1CCN(c2nnc(C)c(C)c2C#N)CC1,-4.578%
11,CC[C@H](C)[C@H](N)C(=O)Nc1nc(-c2cnc(N3CCOCC3)nc2)cs1,101.5%
12,CC(C)N(C)C(=O)c1coc(CN2CCN(c3ccccc3F)CC2)n1,-13.9%
13,CCN1CCN(C2CCN(Cc3ncc(C(C)(C)C)o3)CC2)C1=O,-2.934%
14,CCc1noc(CN(CC(=O)N2CCCCC2)c2cccc(C)c2)n1,13.21%
15,Cc1nc(CN2C(=O)COC3(CCN(CC4CC4)CC3)C2C)cs1.O=C(O)C(F)(F)F (stereo unspecified),98.79%
16,CCn1ncnc1C(C)NC(=O)C1CCN(C(C)C)CC1 (stereo unspecified),-6.672%
17,O=C(c1ccccc1OCC1CC1)N1CCCC1Cn1cccn1 (stereo unspecified),15.75%
18,NC(=O)CN(CC(=O)NCc1cccc(Cl)c1)C1CCCC1,3.155%
19,COc1nc2ccn(CCc3cc(O)nc(C)n3)c(=O)c2cc1C#N,-7.353%
20,Fc1cnc(N2C[C@@H]3C[C@@H](c4nc(C5CC5)cs4)O[C@@H]3C2)nc1.O=C(O)C(F)(F)F,94.12%
21,COc1ccccc1N(C)Cc1nc2c(cnn2C)c(=O)[nH]1,-7.278%
22,Cc1cccc(CN2CC[C@H]3OCC[C@@]3(C(=O)N3CCOCC3)C2)n1,83.3%
23,CCN1CCC(CC(=O)N2CCN(c3ccccc3OC)CC2C)CC1 (stereo unspecified),10.24%
24,Cc1cccc(C)c1NC(=O)c1cccc(N(C)S(C)(=O)=O)c1C,108.1%
